Source: the supplement of paper PMC12350171
Where a name gives a salt, the structure may show the parent alone.

Assays:
Settings in all cases: 20 µM
[1] = system: Haemophilus parainfluenzae; assay: growth AUC normalised to DMSO control (fraction of control); higher = less growth inhibition, active = hit call of the paper
Procedure, shortened: (§1)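 Three biological replicates were carried out, with OD578 read hourly for 24 h. Before inoculation at a starting OD578 of 0.01, pathogens were passaged anaerobically twice; plates were pre-reduced mGAM containing 20 μM compound and 1% DMSO, sealed with breathable membranes, and the Haemophilus parainfluenzae medium carried added hemin and NAD. Area under each growth curve was calculated by the trapezoidal rule up to the exponential-to-stationary transition and normalised to DMSO controls on the same plate.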

[2] = system: Salmonella enterica typhimurium; assay: as above
Procedure, shortened: as §1

[3] = system: Shigella flexneri; assay: as above
Procedure, shortened: as §1

[4] = system: Vibrio cholerae; assay: as above
Procedure, shortened: as §1

[5] = system: Yersinia pseudotuberculosis; assay: as above
Procedure, shortened: as §1

[6] = system: P. vulgatus RND KO; assay: growth AUC normalised to DMSO control (median) (fraction of control); higher = less growth inhibition, active = hit call of the paper
Procedure, shortened: (§2)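 Each strain went through two overnight passages under anaerobic conditions before growth in mGAM in 96-well plates, starting at OD578 0.01, with each compound from the approved-drug library at 20 μM and 1% DMSO. Inside an anaerobic incubator, OD578 was recorded every hour for 24 h. Growth curves were cut off at entry into stationary phase, and the area under the curve was calculated by the trapezoidal rule and normalised to vehicle wells on the same plate. Reported values are medians of three biological replicates.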

[7] = system: P. vulgatus WT; assay: as above
Procedure, shortened: as §2

[8] = system: S. enterica typhimurium WT; assay: as above
Procedure, shortened: as §2

[9] = system: S. enterica typhimurium tolC KO; assay: as above
Procedure, shortened: as §2

Measured: growth AUC normalised to DMSO control
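Wherever growth AUC normalised to DMSO control (median) is given: active when median AUC fell below 0.1.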

O=C(CCCN1CCC2(CC1)C(=O)NCN2c1ccccc1)c1ccc(F)cc1 [Spiperone]
inactive: [1] 0.953 | [2] 0.978 | [3] 0.978 | [4] 0.917 | [5] 0.985 | [6] 0.98 | [7] 0.988 | [8] 0.995 | [9] 0.979

O=C(NCNC(=O)NC1C(=O)NC(=O)N1CO)NC1C(=O)NC(=O)N1CO (stereo not drawn) [Imidurea]
inactive: [1] 0.992 | [2] 1 | [3] 0.995 | [4] 1.01 | [5] 1 | [6] 0.991 | [7] 1.01 | [8] 0.998 | [9] 0.996

C[C@@H]1CN([C@H]2CC[C@](C#N)(c3ccc(F)cc3)CC2)CC[C@]1(C(=O)O)c1ccccc1 [Levocabastine hydrochloride]
active: [4] 0.239
inactive: [1] 1.02 | [2] 1 | [3] 1.02 | [5] 0.997 | [6] 0.989 | [7] 1.05 | [8] 0.997 | [9] 1.01

CC(C)C[C@H]1C(=O)N2CCC[C@H]2[C@]2(O)O[C@](NC(=O)[C@@H]3C=C4c5cccc6[nH]c(Br)c(c56)C[C@H]4N(C)C3)(C(C)C)C(=O)N12 [Bromocryptine mesylate]
inactive: [1] 1 | [2] 1 | [3] 0.996 | [4] 0.996 | [5] 1.03 | [6] 1.01 | [7] 1.03 | [8] 1.02 | [9] 0.994

COc1cccc(C2(O)CCCCC2CN(C)C)c1 (stereo not drawn) [Tramadol hydrochloride]
inactive: [1] 0.971 | [2] 0.98 | [3] 0.992 | [4] 0.983 | [5] 0.994 | [6] 0.988 | [7] 0.989 | [8] 0.986 | [9] 0.986

CC(=O)O[C@H]1C[C@@H]2CC[C@@H]3[C@H](CC[C@@]4(C)[C@H]3C[C@H]([N+]3(C)CCCCC3)[C@@H]4OC(C)=O)[C@@]2(C)C[C@@H]1[N+]1(C)CCCCC1 [Pancuronium bromide]
inactive: [1] 1.04 | [2] 1.01 | [3] 1.05 | [4] 1.04 | [5] 1 | [6] 1.01 | [7] 1.04 | [8] 1.03 | [9] 1.01

CNC(C)(C)Cc1ccccc1 [Mephentermine hemisulfate]
inactive: [1] 1.09 | [2] 1.03 | [3] 1.03 | [4] 1.06 | [5] 0.977 | [6] 1.03 | [7] 1.08 | [8] 1 | [9] 0.994

NCCc1c[nH]c2ccc(O)cc12 [Serotonin hydrochloride]
inactive: [1] 1.07 | [2] 0.983 | [3] 1.02 | [4] 1.06 | [5] 0.981 | [6] 1.04 | [7] 1.08 | [8] 1 | [9] 0.998

C[C@@H]1CC[C@H]2[C@@H](C)C(=O)O[C@@H]3O[C@@]4(C)CC[C@@H]1[C@]32OO4 [Artemisinin]
inactive: [1] 0.986 | [2] 0.988 | [3] 1.01 | [4] 0.987 | [5] 0.957 | [6] 1.02 | [7] 1.04 | [8] 0.996 | [9] 0.998

CN1[C@@H]2CC[C@H]1C[C@@H](OC(=O)C(CO)c1ccccc1)C2 (stereo partly drawn) [Atropine sulfate monohydrate]
inactive: [1] 1.06 | [2] 1.01 | [3] 1.06 | [4] 1.03 | [5] 1 | [6] 1.04 | [7] 1.07 | [8] 1.01 | [9] 0.987

COc1ccc(Cc2nccc3cc(OC)c(OC)cc23)cc1OC [Papaverine hydrochloride]
inactive: [1] 0.976 | [2] 1 | [3] 0.971 | [4] 0.944 | [5] 0.997 | [6] 0.997 | [7] 1.01 | [8] 1.01 | [9] 0.976

CCN(C)C(=O)Oc1cccc([C@H](C)N(C)C)c1 [Rivastigmine]
inactive: [1] 1.13 | [2] 1.04 | [3] 1.02 | [4] 1.11 | [5] 1.04 | [6] 1.01 | [7] 1.03 | [8] 1.01 | [9] 1.02
